# Giardia kill: kills Giardia lamblia; Giardia lamblia trophozoite viability; activity change, % at 7.66 µM, hits read low; 340,000 tested, 0.15% active; AID 540267; in the data active means activity change below about -80%; inconclusive means between about -30% and that limit;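 further: parasites exposed to compound for two days anaerobically before the ATP read; on the % scale 0 is the no-effect control and ±100 the full control effect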
#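 Giardia trophozoites, 100 cells per well, were exposed to compounds for 48 hrs at 37 deg C under anaerobic conditions; viability was then read as ATP content by bioluminescence after 15-30 min at room temperature.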
# RORgamma inh: inhibitors of mouse ROR gamma transcriptional activity; AID 2551; Potency, µM (titrated, usually from 53.6 µM), inactives show at the top dose activity change, negative = inhibition, actives largely listed as inhibitors; Drosophila S2 Gal4-RORgamma UAS-luciferase reporter, 20 h; P51450; 310,000 tested, 5.4% active; further: potency means the concentration at half of the fitted maximal effect; on the % scale 0 is the no-effect control and ±100 the full control effect; nearly all actives have a fitted effect of over 60% in size
# Target sequence (P51450 whole entry, looked up, the tested form may be a part): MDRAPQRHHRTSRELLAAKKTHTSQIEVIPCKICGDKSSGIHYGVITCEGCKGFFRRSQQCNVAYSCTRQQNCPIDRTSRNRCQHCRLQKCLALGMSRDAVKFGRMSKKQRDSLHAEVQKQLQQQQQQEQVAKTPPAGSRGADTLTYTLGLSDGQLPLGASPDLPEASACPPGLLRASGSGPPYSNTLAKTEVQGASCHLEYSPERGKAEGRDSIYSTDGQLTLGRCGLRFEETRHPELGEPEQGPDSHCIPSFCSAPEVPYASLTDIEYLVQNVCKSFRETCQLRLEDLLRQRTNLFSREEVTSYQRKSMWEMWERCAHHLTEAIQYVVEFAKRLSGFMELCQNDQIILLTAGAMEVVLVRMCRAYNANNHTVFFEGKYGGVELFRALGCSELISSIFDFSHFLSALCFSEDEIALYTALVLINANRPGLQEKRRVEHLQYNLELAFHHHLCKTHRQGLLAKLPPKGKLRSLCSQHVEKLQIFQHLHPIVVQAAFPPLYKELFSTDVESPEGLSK
#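 In this cell-based reporter format, copper sulfate (700 uM final) drives Gal4–ROR gamma fusion expression from a metallothionein promoter in Drosophila Schneider cells; compounds preincubated 1 hr, reporter read after 20 hr at ambient temperature.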
# p53 reactivator: re-activators of mutant p53; 320,000 tested, 0.063% active; H1299 p53-A138V BP100-luciferase reporter, luminescence, 24 h; AID 504706; Potency, µM (titrated, usually from 92.2 µM), for the others: at the top dose activity change, positive = activation, usual class: activators; further: potency means the concentration at half of the fitted maximal effect; % of control where 0% means no effect; nearly all actives have a fitted effect of over 45% in size
#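 p53-null H1299 cells stably carrying temperature-sensitive p53-A138V and a BP100-luciferase reporter were pinned with compounds (4-point, 1:5 series) and held 24 hrs at 37 deg C. Luminescence was read 10 min after detection reagent.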
# Gal4-VP16 FLuc: inhibits Gal4-VP16 luciferase reporter, ROR gamma counter-screen; Potency, µM (titrated, usually from 53.6 µM), without a hit: at the top dose activity, negative = inhibition, hits mostly inhibitors; Drosophila S2 Gal4-VP16 UAS-luciferase, luminescence, 20 h; 310,000 tested, 3.5% active;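 further: Gal4-VP16 expression switched on by copper sulfate through the metallothionein promoter; potency means the concentration at half of the fitted maximal effect; on the % scale 0 is the no-effect control and ±100 the full control effect; nearly all actives have a fitted effect of over 50% in size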
# ELG1 DNA repair: inhibitors of ELG1-dependent DNA repair in HEK293T cells | HEK293T ELG1-luciferase reporter, luminescence, 16 h; DNA damage induced by 5-fluorouridine | Potency, µM (highest dose often 46.1 µM), for inactives: at the top dose activity change, negative = inhibition, hits mostly inhibitors | 330,000 tested, 2.3% active; further: potency means the concentration at half of the fitted maximal effect; on the % scale 0 is the no-effect control and ±100 the full control effect; nearly all actives have a fitted effect of over 55% in size
#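 Overnight (16 hr) co-exposure of 2,000 cells/well to 5-fluorouridine and compound at 37 °C preceded detection. Luciferase was quantified via ONE-Glo luminescence; loss of signal denotes inhibition.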
# BRCA1 expr act: activators of BRCA1 expression; MCF7-BRCA1-FFLuc reporter, luminescence, 48 h; response scale: scaled: vehicle 0%, 10 µM genistein 100%; Potency, µM (series often up to 46.1 µM), inactives show at the top dose activation, hits mostly activators; 380,000 tested, 1.1% active; AID 624202; further: potency means the concentration at half of the fitted maximal effect; nearly all actives have a fitted effect of over 80% in size
#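 Compounds are tested at multiple concentrations on MCF7 BRCA1-luciferase reporter cells seeded at 2000 per well; after 48 h, a single luminescence end-point is taken and curves fitted to the normalized data.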
# * = called active by the depositor; u = inconclusive; x = no result given; [ ] = dose if it differs, or a comment. In the library only some 7.6% were active in any assay of this set; here they are far more common. Unless noted, the call rests on the fitted dose curve; in most records, active means well fitted curve in the direction sought with a large enough effect; inconclusive means small, poorly fitted or top-dose-only effect, or another doubt; inactive means no such curve, though single readings can be large; an effect the other way counts as inactive or inconclusive.
SMILES,Giardia kill,RORgamma inh,p53 reactivator,Gal4-VP16 FLuc,ELG1 DNA repair,BRCA1 expr act
COc1ccc(-c2oc3cccnc3c2C#CC2(O)CCCCC2)cc1,6,7.1µM*,x,u,u,-56%
Cc1c(C(=S)Nc2ccccc2)cnn1-c1ccccc1,8,u,8%,-5%,21%,7.9µM*
Cc1ccc(NC(=S)NNC(=S)NC2CCCCC2)cc1,17,16µM*,3%,u,-1%,-6%
CCOc1ccc(N2C(=O)Nc3ccc(Br)cc3C2(O)C(=O)NCCCN(C)C)cc1 (stereo not drawn),1,4%,-3%,-14%,-3%,-8%
O=C(NCCCNC(=O)c1ccccc1Br)c1ccccc1Br,-30,-1%,-10%,7%,-11%,15%
O=C(NNc1nc(-c2ccc(Br)cc2)cs1)c1ccco1,-9,5.6µM*,22%,u,u,60%
COc1ccc(C(=O)N/N=C/c2ccc(OC(=O)c3ccccc3)cc2)cc1,-2,-23%,0%,-6%,u,2%
CCOC(=O)c1ccccc1NC(=O)COc1coc(CN2CCc3ccccc32)cc1=O,-9,x,-7%,x,u,-18%
O=[N+]([O-])c1cccnc1N1CCC(c2cc(-c3cccc(C(F)(F)F)c3)n[nH]2)CC1,-2,13µM*,-13%,u,0%,-52%
O=C(CSc1ccc(Cl)cc1)Nc1ccc(N2CCN(c3ccccc3)CC2)c(F)c1,-1,-3%,1%,-9%,0%,-6%
Cc1cc(OCC(=O)Nc2ccncc2)ccc1[N+](=O)[O-],-17,5µM*,-4%,u,7.3µM*,-7%
O=[N+]([O-])c1ccc(C[n+]2cc(-c3ccc(Cl)c(Cl)c3)n3c2CCCCC3)cc1,37,0.25µM*,8%,-15%,0%,-7%
COc1cccc(/C=N/Nc2ncnc3scc(-c4ccccc4)c23)c1OC,4,4µM*,-5%,3.2µM*,15µM*,-51%
Cc1ccccc1OCC(=O)N/N=C/c1cccc2cccnc12,0,11µM*,10%,14µM*,-24%,-51%
CCOC(=O)N1CCC(NC(=O)CSCc2nc(-c3cccc(OC)c3)oc2C)CC1,-2,24%,-10%,-3%,12µM*,-57%
O=C(c1cc(-c2ccccc2Cl)nc2ccccc12)N1CCN(c2ccccn2)CC1,22,x,0%,x,23µM*,9%
O=C(NC(=S)N1CCOCC1)c1ccccc1Cl,4,2.8µM*,-3%,u,13%,-3%
COc1ccc(-n2c(SCC(=O)Nc3nc(C)cs3)nnc2-c2ccoc2C)cc1,8,31%,-13%,0%,23µM*,-37%
c1ccc(OCCNc2ccn3nc(-c4cccs4)cc3n2)cc1,x,x,x,x,x,0%
Cc1c(C(=S)Nc2ccccc2)cnn1-c1ccc([N+](=O)[O-])cc1,-1,u,-19%,u,u,-30%
CCC(CC)CN1CCC(CN2C(=O)C(=O)NC[C@@H]2[C@@H](C)CC)CC1,-12,x,x,x,x,0%
COc1cccc2cc(C(C)N(CCCN3CCOCC3)C(=S)Nc3cccc(C)c3)oc12 (stereo not drawn),17,u,9%,-6%,5%,-21%
CCCn1c(-c2ccc(F)cc2)n[nH]c1=S,-1,u,-4%,1%,-11%,0%
COc1ccc(/C=N/Nc2ncnc3sc(C)c(C)c23)cc1,-10,u,9%,4.5µM*,11%,-54%
CCN1C(=O)CC2(C[N+]3(C)CCC2CC3)C1=O (stereo not drawn),21,-12%,-8%,-2%,-1%,-10%
SMILES,Giardia kill,RORgamma inh,p53 reactivator,Gal4-VP16 FLuc,ELG1 DNA repair,BRCA1 expr act
Nc1cc(S(=O)(=O)O)cc([N+](=O)[O-])c1O,3,-18%,-2%,-19%,13%,-7%
CCc1cc(-c2n[nH]c(=S)n2-c2ccccc2C)cs1,8,4µM*,-4%,5.6µM*,1%,-26%
COc1cccc(-c2nc3ccccc3s2)c1,-18,-24%,u,u,u,28%
CCCCn1c(=O)n(CC(=O)Nc2c(CC)cccc2CC)c(=O)c2c1nc(CO)n2CCC,6,7.1µM*,-10%,-2%,-5%,-22%
O=C1NC2(CCCCCC2)N=C1c1ccc(F)cc1,7,34%,-3%,-9%,8%,-4%
CC(C)(C)c1ccc(Cn2c(=O)cnc3ccccc32)cc1,-11,22µM*,13%,u,-11%,-88%
COc1ccc(-c2nc3ccccc3s2)cc1,u,8.9µM*,-7%,u,u,115%
N#Cc1ccccc1S(=O)(=O)N1CCN(c2nc(-c3cccnc3)nc3ccccc23)CC1,3,x,-1%,x,u,-47%
COc1cccc2cc(C(C)N(CCCN3CCOCC3)C(=S)Nc3ccccc3C)oc12 (stereo not drawn),12,u,6%,2%,-18%,-16%
CC(C)c1ccccc1NC(=S)NCC1(N(C)C)CCCCC1,17,16µM*,u,u,-3%,3%
CC(C)(C)OC(=O)CNC(=O)c1nc[nH]c1C(=O)NCc1ccc(CNC(=O)OC(C)(C)C)cc1,-2,u,x,u,u,-19%
Cc1cccc(NC(=O)c2nc[nH]c2C(=O)NC2CCN(C(=O)OC(C)(C)C)CC2)c1,2,x,-1%,x,26µM*,6%
O=C(COc1ccccc1F)N/N=C1\CCCc2ccccc21,5,4µM*,u,u,u,u
COc1ccccc1NC(=O)NCCc1ccccc1,-7,11%,-8%,-5%,-5%,0%
COC(=O)c1ccc(-c2noc(CN3CCCC(CNC(C)=O)C3)n2)cc1 (stereo not drawn),10,19%,1%,3%,-5%,-8%
CSc1nnc(C)c(/C=C/Nc2ccc(C)cc2)n1,10,-26%,-8%,5%,-23%,-18%
C=CC[C@@H](CC(=O)N[C@H](CO)Cc1ccccc1)C(=O)NC[C@@H](OC(=O)[C@@H](CC=C)Cc1ccc(F)cc1)c1ccccc1,3,x,1%,x,-7%,-5%
CCC(NC(=S)NCc1ccc(F)cc1)c1ccc(C(C)C)cc1 (stereo not drawn),-16,2.8µM*,8%,4µM*,u,-63%

# Screening data as filed in PubChem.
